IDE exosite inh: exo-site inhibitors of human insulin-degrading enzyme | purified IDE, FL-6b probe fluorescence polarization; stronger effect = lower value | z-score at 20 µM | 6.3% of 17,000 active | P14735;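 active = z-score of -3 or lower, meaning strong loss of probe binding signal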;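 also: His-tagged human IDE residues 42-1019 made in E. coli with 30 nM FL-6b probe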
Target sequence (P14735 42-1019 limits assumed): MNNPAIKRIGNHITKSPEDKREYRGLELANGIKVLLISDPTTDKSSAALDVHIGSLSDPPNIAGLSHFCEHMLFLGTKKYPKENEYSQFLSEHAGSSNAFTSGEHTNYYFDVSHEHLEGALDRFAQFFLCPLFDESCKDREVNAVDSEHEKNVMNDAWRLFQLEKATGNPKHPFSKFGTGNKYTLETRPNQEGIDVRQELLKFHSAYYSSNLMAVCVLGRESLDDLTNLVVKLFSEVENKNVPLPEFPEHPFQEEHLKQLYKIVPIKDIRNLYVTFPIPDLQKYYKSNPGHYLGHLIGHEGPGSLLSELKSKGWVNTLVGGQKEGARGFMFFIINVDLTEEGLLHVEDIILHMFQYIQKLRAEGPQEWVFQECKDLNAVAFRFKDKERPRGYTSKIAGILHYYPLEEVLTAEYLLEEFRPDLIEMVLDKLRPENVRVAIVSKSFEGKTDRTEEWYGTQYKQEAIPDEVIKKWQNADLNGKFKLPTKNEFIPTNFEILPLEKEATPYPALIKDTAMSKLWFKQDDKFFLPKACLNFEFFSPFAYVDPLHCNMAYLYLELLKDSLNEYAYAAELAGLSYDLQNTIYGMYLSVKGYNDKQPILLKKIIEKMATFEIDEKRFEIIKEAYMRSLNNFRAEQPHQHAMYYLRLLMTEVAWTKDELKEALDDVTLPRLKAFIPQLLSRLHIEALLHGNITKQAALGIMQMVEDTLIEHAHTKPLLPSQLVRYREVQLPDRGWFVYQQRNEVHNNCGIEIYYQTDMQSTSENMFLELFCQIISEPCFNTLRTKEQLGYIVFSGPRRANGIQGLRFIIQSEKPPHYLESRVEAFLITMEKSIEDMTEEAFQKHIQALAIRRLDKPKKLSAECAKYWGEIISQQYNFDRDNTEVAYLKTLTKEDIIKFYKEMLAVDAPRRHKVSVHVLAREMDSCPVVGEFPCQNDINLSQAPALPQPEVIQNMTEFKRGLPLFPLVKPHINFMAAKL
Starred values were filed as active, the others as inactive; ! = not active in a repeat. Only a selection was taken, and hits are over-represented in it overall.

SMILES	IDE exosite inh
CC(=O)N1CCCCN2[C@H](C1)[C@@H](c1ccc(-c3ccc(C)cc3)cc1)[C@@H]2CO	-0.532
COc1ccccc1C#Cc1ccc([C@@H]2[C@@H](C#N)N(C(=O)C3CCC3)[C@H]2CO)cc1	-4.83*
CC(C)(C)S(=O)N1Cc2cc(C(=O)NCCCN3CCOCC3)nc(-c3cccc(-c4cccc(F)c4)c3)c2[C@H]1CCO (some centres not stated)	-0.524
O=C(C1CCOCC1)N1CC(=O)N2[C@@H](CO)[C@H](c3ccc(-c4ccccc4F)cc3)[C@@H]2C1	-1.05
Cc1cccc(-c2ccc(C3[C@@H]4CN(C(=O)C5CCCCC5)C[C@H]3N4)cc2)c1 (some centres not stated)	-5.42*!
COc1cccc(S(=O)(=O)N2[C@@H]3CNC[C@H]2C3c2ccc(/C=C/c3ccccc3)cc2)c1 (some centres not stated)	0.219
CCC(=O)N1CC(=O)N2[C@H](C1)[C@@H](c1ccc(C#CCc3ccccc3)cc1)[C@@H]2CO	-2.54
CO[C@@H]1CN(C)C(=O)c2cc(NS(C)(=O)=O)ccc2OC[C@@H](C)N(Cc2cncnc2)C[C@@H]1C	1.43
CCC(=O)N1CC(=O)N2[C@H](CO)[C@H](c3ccc(-c4ccccc4F)cc3)[C@@H]2C1	-2.07
CC(=O)N(C[C@H]1N[C@H](CO)[C@H]1c1ccc(-c2ccc(F)cc2)cc1)C(C)C	2.82
CCCC#Cc1ccc([C@@H]2[C@H]3CN(S(=O)(=O)Cc4ccccc4)CCCCN3[C@H]2CO)cc1	3.78
O=S(=O)(c1ccc(-c2ccccc2)cc1)N1C[C@@H]2N[C@H](C1)C2c1ccc(-c2ccncc2)cc1 (some centres not stated)	1.08
C[C@@H]1CCCCO[C@H](CN(C)C(=O)C2CCCCC2)[C@H](C)CN([C@@H](C)CO)C(=O)c2cc(NS(=O)(=O)c3ccccc3)ccc2O1	1.48
C[C@H](NC(=O)C[C@H]1CC[C@@H]2[C@@H](COc3ccc(NS(=O)(=O)c4ccc(Cl)cc4)cc3C(=O)N2C)O1)c1ccccc1	-0.443
COCC(=O)N1CC(=O)N2[C@H](C1)[C@H](c1ccc(C#Cc3cccnc3)cc1)[C@@H]2CO	1.45
CC(C)NC(=O)N1CCCCN2[C@@H](CO)[C@@H](c3ccc(Br)cc3)[C@@H]2C1	0.634
CCC(=O)N1CC(=O)N2[C@H](CO)[C@H](c3ccc(C#CC4CCCC4)cc3)[C@H]2C1	0.147
C[C@H](CO)N1C[C@H](C)[C@H](CN(C)C(=O)[C@@H](Cc2ccccc2)N(C)C)OCc2ccccc2-c2ccccc2C1=O	0.727
OC[C@@H]1[C@H](c2ccc(C#Cc3ccccc3)cc2)[C@H]2CN(Cc3cncnc3)CCCCN12	-8.53*
COCC(=O)N1CCCCN2[C@@H](CO)[C@H](c3ccc(C#Cc4cccnc4)cc3)[C@@H]2C1	-6.27*
CCCNC(=O)c1cc2c(c(-c3cccc(-c4ccc(F)cc4)c3)n1)[C@H](CCO)N([S@@](=O)C(C)(C)C)C2	1.47
Cc1ccc(-c2ccc([C@H]3[C@@H](CO)N4C(=O)CN(C(=O)c5ccc(F)cc5)C[C@H]34)cc2)cc1	1.24
COc1ccccc1-c1ccc(C2[C@@H]3CN(Cc4nccs4)C[C@H]2N3)cc1 (some centres not stated)	-0.0593
N#Cc1cccc(-c2ccc(C3[C@H]4CNC[C@@H]3N4Cc3cc(F)ccc3F)cc2)c1 (some centres not stated)	0.547
N#C[C@@H]1[C@@H](c2ccccc2)[C@@H](CO)N1C(=O)c1ccc2c(c1)OCO2	0.282
SMILES	IDE exosite inh
CN(C)C(=O)c1ccc(-c2ccc(C3[C@@H]4CN(C(=O)Cc5ccncc5)C[C@H]3N4)cc2)cc1 (some centres not stated)	3.59
C(=C\c1ccc(C2[C@@H]3CN(Cc4cccnc4)C[C@H]2N3)cc1)/c1ccccc1 (some centres not stated)	-4.83*!
O=C(c1cccc(F)c1)N1CC(=O)N2[C@H](CO)[C@H](c3ccc(C#Cc4ccc(F)cc4)cc3)[C@H]2C1	3.94
CCS(=O)(=O)N1CC(=O)N2[C@H](CO)[C@@H](c3ccc(-c4cccc(F)c4)cc3)[C@H]2C1	0.168
CN(C)CC(=O)N1CC2(C1)[C@@H](c1ccccc1)[C@@H](CO)N2C(=O)C1CC1	0.846
C[C@H](O)C#Cc1ccc([C@H]2[C@@H](CO)N3CCCCN(C(=O)c4ccc5c(c4)OCO5)C[C@H]23)cc1	-0.0839
CC(C)NC(=O)N1CC(=O)N2[C@H](CO)[C@@H](c3ccc(/C=C/c4ccccc4)cc3)[C@H]2C1	-6.87*
COc1ccc(C#Cc2ccc([C@@H]3[C@@H](CO)N4C(=O)CN(C(=O)c5ccccc5)C[C@@H]34)cc2)cc1	3.14
N#C[C@H]1[C@@H](c2ccc(C#Cc3ccccc3F)cc2)[C@@H](CO)N1C(=O)C1CCC1	0.334
Cc1ccc(CN2CC(=O)N3[C@H](CO)[C@H](c4ccc(Br)cc4)[C@@H]3C2)cc1	1.45
CS(=O)(=O)N1[C@H](C#N)[C@H](c2ccccc2)[C@@H]1CO	3.1
Cc1ccccc1-c1ccc([C@H]2[C@@H](CO)N3CCCCN(C(=O)c4cccnc4)C[C@H]23)cc1	-16.5*
OC[C@@H]1[C@H](c2ccc(-c3ccc(F)cc3)cc2)[C@H]2CN(Cc3cccnc3)CCCCN12	1.16
O=C(N[C@H]1CC[C@H](CCn2cc(-c3ccccc3F)nn2)O[C@H]1CO)c1ccc2c(c1)OCO2	2.9
O=C(Cc1ccccn1)N1CC(=O)N2[C@@H](CO)[C@@H](c3ccc(C#CC4CCCCC4)cc3)[C@@H]2C1	0.971
O=C(C1CC1)N1CC(=O)N2[C@H](CO)[C@@H](c3ccc(C#CCc4ccccc4)cc3)[C@H]2C1	0.018
CCCC#Cc1ccc([C@@H]2[C@H]3CN(C(=O)Cc4cccnc4)CC(=O)N3[C@H]2CO)cc1	-4.26*
CCCNC(=O)N1CC(=O)N2[C@H](CO)[C@@H](c3ccc(C#Cc4ccc(F)cc4)cc3)[C@H]2C1	3.08
CN(C)CC(=O)N1[C@H](CO)[C@@H](c2ccc(-c3ccccc3F)cc2)[C@@H]1C#N	-3.42*
COCC(=O)N(C[C@@H]1N[C@@H](CO)[C@@H]1c1ccc(-c2ccccc2)cc1)C(C)C	0.714
O=C(c1ccncc1)N1CC(=O)N2[C@H](CO)[C@@H](c3ccc(C#CCC4CCCC4)cc3)[C@H]2C1	2.64
COc1ccccc1-c1ccc([C@@H]2[C@@H](C#N)N(C(=O)NC(C)C)[C@@H]2CO)cc1	-12.9*
C/C=C/c1ccc([C@@H]2[C@@H](CO)N3C(=O)CN(C(=O)c4cnccn4)C[C@H]23)cc1	1.49
OC[C@@H]1[C@H](c2ccc(-c3ccccc3F)cc2)[C@@H]2CN(Cc3ccncc3)CCCCN12	-0.44
CCC(=O)N[C@@H]1CC[C@H](CC(=O)NCc2ccccc2F)O[C@H]1CO	-0.96
CN(C)C(=O)c1cccc(-c2ccc([C@H]3[C@@H](CO)N4C(=O)CN(C(=O)C5CCC5)C[C@@H]34)cc2)c1	1.54
CN(C)CC(=O)NC[C@H]1N[C@@H](CO)[C@H]1c1ccc(-c2cccc(C#N)c2)cc1	4.96
